PHOSPHO1 inh = blocks human PHOSPHO1 phosphatase activity. recombinant PHOSPHO1, absorbance phosphatase assay. 290,000 compounds, 1.1% hits. inhibition, % at 13.3 µM; in the data active = inhibition above about 60%
Target sequence (Q8TCT1 whole entry, looked up): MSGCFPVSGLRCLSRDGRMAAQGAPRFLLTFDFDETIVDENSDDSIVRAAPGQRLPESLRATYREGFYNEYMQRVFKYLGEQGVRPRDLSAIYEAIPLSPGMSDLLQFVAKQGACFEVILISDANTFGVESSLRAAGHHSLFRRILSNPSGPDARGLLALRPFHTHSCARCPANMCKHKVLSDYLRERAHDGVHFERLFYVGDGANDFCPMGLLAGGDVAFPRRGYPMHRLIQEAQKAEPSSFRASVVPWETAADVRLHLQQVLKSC
eIF4H inh = inhibitors of RNA binding by human eIF4H; eIF4H fluorescence polarization binding assay; inhibition, % at 35 µM; 290,000 compounds, 0.94% hits; AID 2012;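 note: calls also rest on retests at 20 µM and on dose response follow-up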
A3G deaminase = inhibitors of human APOBEC3G DNA deaminase; recombinant A3G, ssDNA deamination FAM/TAMRA fluorescence; 330,000 compounds, 0.28% hits; Q9HC16; inhibition, % at 20 µM; AID 493012;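 active = inhibition of at least 40% at 20 µM, with no more than 30% in the related APOBEC3A deaminase screen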;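 note: plate controls were DMSO wells with A3G for no effect and wells lacking A3G enzyme for full effect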
MLLE-PAM2 inh = inhibitors of microRNA-mediated deadenylation, human PABP1 MLLE binding; P11940; GST-MLLE / FITC-PAM2 fluorescence polarization; inhibition, % at 20 µM; 360,000 compounds, 0.36% hits; in the data active = inhibition above about 35%, passing the limit was not always enough;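 note: plate controls were DMSO wells with GST-MLLE for no effect and wells lacking GST-MLLE protein for full effect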
APOBEC3A inh = blocks human APOBEC3A ssDNA deamination; P31941; recombinant A3A, FAM/TAMRA ssDNA deamination fluorescence; inhibition, % at 20 µM; 330,000 compounds, 0.41% hits;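 active = at least 40% inhibition at 20 µM here, with at most 30% in a related deaminase screen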;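 note: plate controls were A3A with DMSO for no effect and wells lacking A3A enzyme for full effect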
PABP polyA inh = PABP-poly(A) binding inhibition; P11940; PABP-poly(A) RNA binding, fluorescence polarization; calls only at 35 µM; 290,000 compounds, 1% hits;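 note: calls also rest on retests at 20 µM and on dose response follow-up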
* = called active by the depositor. Sampled rows, rich in hits. Any-hit rate of the full collection: about 2.6%. Unless noted, the rule behind the calls is not given here.

For CC(C)NC(=O)CCCc1ccccc1 the results were PHOSPHO1 inh 10, eIF4H inh -14, A3G deaminase -4, MLLE-PAM2 inh 2, APOBEC3A inh -3 and PABP polyA inh inactive.
Cc1ccc(S(=O)(=O)NC(C(=O)N2CCOCCOCCOCC2)c2ccccc2)cc1 (stereo unspecified) was read as PHOSPHO1 inh 48, eIF4H inh -6, A3G deaminase 1, MLLE-PAM2 inh 7, APOBEC3A inh 3 and PABP polyA inh inactive.
For Cc1nn(C(=O)CNS(=O)(=O)c2ccccc2)c(C)c1Sc1ccc(Cl)cc1 the results were PHOSPHO1 inh 4, eIF4H inh -2, A3G deaminase 1, MLLE-PAM2 inh 4, APOBEC3A inh 5 and PABP polyA inh inactive.
COc1ccc(OC(=O)COc2ccccc2C)cc1 was read as A3G deaminase -6, MLLE-PAM2 inh 16 and APOBEC3A inh 3.
`CCOc1ccc(S(=O)(=O)NCCC(=O)NCC(c2ccc(F)cc2)N2CCOCC2)cc1` (stereo unspecified) gave A3G deaminase -3, MLLE-PAM2 inh 18 and APOBEC3A inh -1.
For Cc1ccc(N(O)C(=O)NCCCCNC(=O)N(O)c2ccc(C)cc2)cc1 the results were PHOSPHO1 inh 33, eIF4H inh 8, A3G deaminase -6, MLLE-PAM2 inh 13, APOBEC3A inh -7 and PABP polyA inh inactive.
Screening Cc1ccc(C)c(OCCNc2ncccc2[N+](=O)[O-])c1 returned PHOSPHO1 inh 14, eIF4H inh -8, A3G deaminase -8, MLLE-PAM2 inh -13, APOBEC3A inh -6 and PABP polyA inh inactive.
For COc1cccc(NC(=O)CN(C)C(=O)c2ccc3c(c2)C(=O)N(CCC(C)C)C3=O)c1 the results were A3G deaminase -6, MLLE-PAM2 inh 3 and APOBEC3A inh -5.
COc1ccc(NC(=O)COC(=O)CNS(=O)(=O)c2ccccc2)cc1OC was read as PHOSPHO1 inh -18, eIF4H inh -5, A3G deaminase 4, MLLE-PAM2 inh 5, APOBEC3A inh 5 and PABP polyA inh inactive.
For COc1ccc(/C=C/C(=O)c2c(O)cc(C)oc2=O)c(OC)c1 the results were PHOSPHO1 inh 6, eIF4H inh inconclusive, A3G deaminase -5, MLLE-PAM2 inh -93, APOBEC3A inh -3 and PABP polyA inh active.
For Cc1cccc(NC(=O)CSc2ccc(-c3ccccn3)nn2)c1C the results were PHOSPHO1 inh -16, eIF4H inh -9, A3G deaminase -1, MLLE-PAM2 inh 0, APOBEC3A inh 4 and PABP polyA inh inactive.
COc1ccc(Br)cc1C1Nc2cccc3cccc(c23)N1 was read as PHOSPHO1 inh 8, eIF4H inh 102*, A3G deaminase -2, MLLE-PAM2 inh 20, APOBEC3A inh -1 and PABP polyA inh active.
For COc1cccc(/C=N/NC(=O)c2cc3cc([N+](=O)[O-])ccc3s2)c1O the results were PHOSPHO1 inh 83*, eIF4H inh 24, MLLE-PAM2 inh -17 and PABP polyA inh inactive.
Screening O=C(CCl)N1N=C(c2cccs2)CC1c1ccco1 (stereo unspecified) returned PHOSPHO1 inh -3, eIF4H inh 3, A3G deaminase -12, MLLE-PAM2 inh -20, APOBEC3A inh -3 and PABP polyA inh inactive.
For CC(NC(=O)c1ccccc1F)C12CC3CC(CC(C3)C1)C2 (stereo unspecified) the results were A3G deaminase 22, MLLE-PAM2 inh -5 and APOBEC3A inh 3.
Screening Cc1c(C(=O)N2C[C@@H](C)O[C@@H](C)C2)oc2c(F)cccc12 returned PHOSPHO1 inh 26, eIF4H inh -16, A3G deaminase 13, MLLE-PAM2 inh 13, APOBEC3A inh 4 and PABP polyA inh inactive.
`O=[N+]([O-])c1ccc(CSc2nc3ccccc3[nH]2)cc1` gave PHOSPHO1 inh 4, eIF4H inh -5, A3G deaminase -9, MLLE-PAM2 inh -74, APOBEC3A inh -3 and PABP polyA inh active.
CN(C)c1ccc(C(c2nnnn2C(C)(C)C)N2CCN(C(=O)c3ccco3)CC2)cc1 (stereo unspecified) was read as PHOSPHO1 inh 88*, eIF4H inh 3, A3G deaminase 7, MLLE-PAM2 inh 6, APOBEC3A inh -4 and PABP polyA inh inactive.
COc1cc2c(CCNC(C)=O)c[nH]c2cc1Cl was read as A3G deaminase -8, MLLE-PAM2 inh 5 and APOBEC3A inh -4.
For CC(=O)Nc1ccc(NC(=O)c2ccc(-c3ccc([N+](=O)[O-])cc3)o2)cc1 the results were PHOSPHO1 inh 43, eIF4H inh 53*, A3G deaminase 4, MLLE-PAM2 inh 1, APOBEC3A inh 1 and PABP polyA inh inactive.
Screening N#C/C(=C\c1ccc[nH]1)C(=O)Nc1ccccc1[N+](=O)[O-] returned PHOSPHO1 inh -34, eIF4H inh 79*, A3G deaminase 21, MLLE-PAM2 inh -17, APOBEC3A inh 26 and PABP polyA inh active.
Screening O=C(CC[C@H]1O[C@@H](n2ccc(=O)[nH]c2=O)[C@H](O)[C@@H]1O)NCC1CCCO1 (stereo partly specified) returned MLLE-PAM2 inh 6.
Cc1ccc(N=C2SC(C(=O)NCCc3ccccc3)CC(=O)N2C)cc1C (stereo unspecified) was read as PHOSPHO1 inh 0, eIF4H inh 5, A3G deaminase -6, MLLE-PAM2 inh -2, APOBEC3A inh -3 and PABP polyA inh inactive.
`N#C/C(=C\c1ccc(-c2cccc(Cl)c2)o1)C(=O)Nc1cccc2cccnc12` gave PHOSPHO1 inh 14, eIF4H inh 82*, A3G deaminase -1, MLLE-PAM2 inh -7, APOBEC3A inh -4 and PABP polyA inh active.
`CC1=CC(C)C2(COC(c3ccc[n+](C)c3)OC2)C(C)C1` (stereo unspecified) gave PHOSPHO1 inh -5, eIF4H inh -2, MLLE-PAM2 inh -134 and PABP polyA inh active.
For Cn1nccc1C(=O)N1CCCC(N2CCN(Cc3ccc4c(c3)OCO4)CC2)C1 (stereo unspecified) the results were PHOSPHO1 inh 61*, eIF4H inh 7, A3G deaminase -1, MLLE-PAM2 inh 12, APOBEC3A inh 6 and PABP polyA inh inactive.
`Cc1cc(=O)n(CCO)c(O)c1C#N` gave PHOSPHO1 inh -1, eIF4H inh inconclusive, A3G deaminase 0, MLLE-PAM2 inh 23, APOBEC3A inh -6 and PABP polyA inh inconclusive.
`O=C(O)c1cc(-c2ccco2)nc2ccccc12` gave PHOSPHO1 inh 20, eIF4H inh 82*, A3G deaminase 38, MLLE-PAM2 inh 53*, APOBEC3A inh 83 and PABP polyA inh active.
`CN(C)S(=O)(=O)c1ccc(Cl)c(C(=O)NC2=NCCS2)c1` gave PHOSPHO1 inh -3, eIF4H inh -1, A3G deaminase -3, MLLE-PAM2 inh 6, APOBEC3A inh -4 and PABP polyA inh inactive.
Screening Cc1[nH]c2ccccc2c1C(c1ccccn1)c1c(C)[nH]c2ccccc12 returned PHOSPHO1 inh 24, eIF4H inh 55*, A3G deaminase 2, MLLE-PAM2 inh 7, APOBEC3A inh 1 and PABP polyA inh active.
N#CC1=C(N)C(C#N)(C#N)C(c2ccncc2)C2CN(C(=O)OCc3ccccc3)CC=C12 (stereo unspecified) was read as PHOSPHO1 inh -1, eIF4H inh 75*, A3G deaminase 6, MLLE-PAM2 inh 13, APOBEC3A inh 3 and PABP polyA inh active.
O=C(O)Cc1c[nH]c2cccc(O)c12 was read as PHOSPHO1 inh 40, eIF4H inh 88*, A3G deaminase 33, MLLE-PAM2 inh -6, APOBEC3A inh 43 and PABP polyA inh active.
